# Assay results reported in PubChem BioAssay.
# Activity calls are given as the source filed them. Unless noted, how the calls were made is not given here.
# Assays:
# [1] = resazurin metabolic signal in HepG2 cells – cell-based, resazurin fluorescence, 24 h, PK04 Diversity Set, profiling panel (AID 1172); conditions: HepG2 viability, higher = more signal
# [2] = budding yeast growth changes without added modifier – OD600, strain BY4716, 24 h, basal condition, primary screen (AID 1173); conditions: S. cerevisiae BY4716 growth, OD600, 24 h; higher = more signal, called active from +8 up or from −8 down
# [3] = viability profiling in MM1S myeloma cells – cell-based, resazurin fluorescence, basal, 24 h, PK04 Diversity Set, profiling panel (AID 1174); conditions: higher = more signal, called active from +8 up or from −8 down;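 further: MM1S multiple myeloma cell line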
# [4] = molecular target: Dihydroorotate dehydrogenase (quinone), mitochondrial (Plasmodium falciparum (isolate 3D7)) (UniProt Q08210); experiment: inhibition of P. falciparum DHODH – biochemical, C-terminal His tag, absorbance 600 nm, primary screen (AID 1175); conditions: PfDHODH enzyme, DCIP absorbance 600 nm; higher = more signal, called active from +8 up or from −8 down;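 further: recombinant parasite enzyme with a five histidine tag at its C terminus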
# Chain of Dihydroorotate dehydrogenase (quinone), mitochondrial (Plasmodium falciparum (isolate 3D7)) (Q08210 whole entry, looked up): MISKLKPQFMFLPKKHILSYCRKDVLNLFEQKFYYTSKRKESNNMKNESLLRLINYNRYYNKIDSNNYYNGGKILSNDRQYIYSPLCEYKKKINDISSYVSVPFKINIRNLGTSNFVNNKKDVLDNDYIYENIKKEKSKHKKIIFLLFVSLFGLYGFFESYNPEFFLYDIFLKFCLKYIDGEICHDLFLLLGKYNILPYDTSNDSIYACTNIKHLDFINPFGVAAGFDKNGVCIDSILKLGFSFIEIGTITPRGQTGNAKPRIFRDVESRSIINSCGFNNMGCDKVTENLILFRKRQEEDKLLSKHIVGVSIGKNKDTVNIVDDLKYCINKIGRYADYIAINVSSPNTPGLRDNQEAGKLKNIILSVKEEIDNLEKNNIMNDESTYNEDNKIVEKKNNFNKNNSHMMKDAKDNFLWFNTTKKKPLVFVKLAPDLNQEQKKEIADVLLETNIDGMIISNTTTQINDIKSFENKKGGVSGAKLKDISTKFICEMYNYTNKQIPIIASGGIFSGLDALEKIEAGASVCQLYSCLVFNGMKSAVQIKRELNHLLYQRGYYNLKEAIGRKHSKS
# [5] = inhibition of PAO1 biofilm formation – strain PAO1, LB-PBS medium, absorbance 600 nm, primary screen (AID 1176); conditions: P. aeruginosa PAO1 growth/biofilm, A600, 12 h; higher = more signal
# [6] = growth modulation of vineyard yeast isolate – strain RM11-1a, OD600, basal, 24 h, primary screen (AID 1177);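 further: cultures grown under basal conditions with no added stressor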; conditions: S. cerevisiae RM11-1a growth, OD600, 24 h; higher = more signal, called active from +8 up or from −8 down
# [7] = growth of efflux-deficient E. coli DRC39 – strain DRC39, OD650, 24 h, E. coli filamentation inducers, primary screen (AID 1178);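 further: growth measured as culture turbidity by optical density at 650 nm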; conditions: E. coli DRC39 acrAB, higher = more signal, called active from +8 up or from −8 down
# [8] = growth of efflux-deficient E. coli DRC39 – strain DRC39, OD650, 48 h, E. coli filamentation inducers, primary screen (AID 1179);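 further: screen aims at cell division blockers that make cells filament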; conditions: E. coli DRC39 delta-acrAB growth, higher = more signal, called active from +8 up or from −8 down
# [9] = viability profiling in RPMI8226 myeloma cells – cell-based, resazurin fluorescence, basal, 24 h, PK04 Diversity Set, profiling panel (AID 1180); conditions: higher = more signal;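 further: RPMI8826 multiple myeloma cell line at 5000 cells per well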
# [10] = molecular target: E3 ubiquitin-protein ligase XIAP (Homo sapiens) (UniProt P98170); experiment: small molecules binding XIAP protein – biophysical, small-molecule microarray, fluorescence 635 nm, primary screen (AID 1181); conditions: higher = more signal;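 further: score merges 667 nm emission and signal to noise over triplicate slides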
# Chain of E3 ubiquitin-protein ligase XIAP (Homo sapiens) (P98170 whole entry, looked up, the tested form may be a part): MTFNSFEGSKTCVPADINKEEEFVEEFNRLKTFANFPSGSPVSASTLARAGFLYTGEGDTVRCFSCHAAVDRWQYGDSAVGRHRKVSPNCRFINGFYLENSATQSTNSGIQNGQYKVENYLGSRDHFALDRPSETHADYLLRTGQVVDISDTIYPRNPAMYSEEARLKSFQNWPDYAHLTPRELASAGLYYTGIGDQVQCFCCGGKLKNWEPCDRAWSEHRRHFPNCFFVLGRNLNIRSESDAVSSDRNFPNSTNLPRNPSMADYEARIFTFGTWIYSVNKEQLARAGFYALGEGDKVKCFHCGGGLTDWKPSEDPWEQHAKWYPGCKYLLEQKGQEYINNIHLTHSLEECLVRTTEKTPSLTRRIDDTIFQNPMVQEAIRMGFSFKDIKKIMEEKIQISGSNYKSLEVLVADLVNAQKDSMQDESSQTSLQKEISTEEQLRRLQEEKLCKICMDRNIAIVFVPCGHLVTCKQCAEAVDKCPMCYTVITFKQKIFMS
# [11] = system: XIP peptide (Xip251-270) binding; experiment: XIP fragment 251-270 binding compounds – biochemical, small-molecule microarray, fluorescence 635/667 nm, 0.1 µg/mL protein, primary screen (AID 1182); conditions: fluorescent protein binding, 635 nm, higher = more signal, called active from +8 up or from −8 down
# XIP peptide (Xip251-270) = experiment: compounds binding XIP fragment 251-270 – biochemical, small-molecule microarray, fluorescence 635/667 nm, 0.5 µg/mL protein, primary screen (AID 1183); conditions: fluorescence 635 nm, higher = more signal
# [12] = blood-stage malaria parasite viability loss – strain 3D7, DAPI fluorescence, 100 nL, primary screen (AID 1184);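 further: parasites grown inside human red blood cells in medium with human serum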; conditions: P. falciparum 3D7 growth, 3 d, higher = more signal
# [13] = molecular target: Homeobox protein Hox-A13 (Mus musculus) (UniProt Q62424); experiment: disruptors of Hoxa13 oligonucleotide interaction – biochemical, fluorescence polarization, labeled oligonucleotide, primary screen (AID 1185); conditions: Hoxa13:DNA binding, 15 min, higher = more signal, called active from +8 up or from −8 down
# Chain of Homeobox protein Hox-A13 (Mus musculus) (Q62424 whole entry, looked up): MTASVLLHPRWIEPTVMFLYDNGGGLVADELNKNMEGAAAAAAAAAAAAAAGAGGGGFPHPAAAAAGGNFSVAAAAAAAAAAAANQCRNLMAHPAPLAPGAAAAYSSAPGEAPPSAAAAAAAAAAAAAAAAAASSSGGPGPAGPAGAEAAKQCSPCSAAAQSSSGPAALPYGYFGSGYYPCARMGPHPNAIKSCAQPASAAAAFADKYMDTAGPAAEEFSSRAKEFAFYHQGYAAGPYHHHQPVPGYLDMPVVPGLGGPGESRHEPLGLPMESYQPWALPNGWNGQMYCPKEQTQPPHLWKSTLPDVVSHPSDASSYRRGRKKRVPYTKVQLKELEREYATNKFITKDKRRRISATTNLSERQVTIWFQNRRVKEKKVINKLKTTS
# [14] = blockers of DNA damage checkpoint Chk1 activation – imaging, HeLa, hydroxyurea, phospho-Chk1 antibody, percent positive cells, primary screen (AID 1186); conditions: hydroxyurea-induced phospho-Chk1 immunofluorescence imaging, higher = more signal
# [15] = blockers of DNA damage checkpoint Chk1 activation – imaging, HeLa, hydroxyurea, phospho-Chk1 nuclear intensity, primary screen (AID 1187); conditions: hydroxyurea-induced phospho-Chk1 immunofluorescence imaging, higher = more signal
SMILES,z-score [1],z-score [2],z-score [3],composite z-score [4],z-score [5],z-score [6],z-score [7],z-score [8],z-score [9],composite z-score [10],composite z-score [11],composite z-score (XIP peptide (Xip251-270)),z-score [12],z-score [13],z-score [14],z-score [15]
CCOC(=O)C1=CCC(c2cc3ccccc3[nH]2)N(S(=O)(=O)c2ccccc2[N+](=O)[O-])C1 (configuration not stated),-0.0211,1.08 (inactive),-1.08 (inactive),-0.242 (inactive),0.546 (inactive),-0.16 (inactive),-0.591 (inactive),0.158 (inactive),-1.62,-0.014,-0.212 (inactive),0.817,-0.65,-1.5 (inactive),-0.285 (inactive),-0.518 (inactive)
C=CC[C@]1(C(=O)NCCCOC)N=C(c2ccc(OCCCO)cc2)O[C@H]1c1ccccc1,0.998,-0.96 (inactive),0.619 (inactive),-0.205 (inactive),-0.661 (inactive),0.0543 (inactive),0.178 (inactive),0.735 (inactive),1.36,0.102,0.227 (inactive),0.659,-0.67,-6.7 (inactive),-0.132 (inactive),0.0245 (inactive)
C=CC[C@@]1(C(=O)N(C)C)N=C(c2ccc(OCCCO)cc2)O[C@@H]1c1ccccc1,0.879,-2.54 (inactive),-0.235 (inactive),0.13 (inactive),0.95 (inactive),-0.422 (inactive),-0.936 (inactive),-0.649 (inactive),0.267,-0.33,0.98 (inactive),0.425,-0.76,-6.79 (inactive),0.343 (inactive),0.0811 (inactive)
O=c1cccc(-c2ccccc2C(F)(F)F)o1,-0.719,-3.23 (inactive),-0.256 (inactive),-0.636 (inactive),0.698 (inactive),-0.432 (inactive),-0.736 (inactive),-0.275 (inactive),-0.59,0.144,-0.808 (inactive),-0.597,1.58,-1.43 (inactive),-0.968 (inactive),-1.66 (inactive)
COc1cc2c(cc1O)C(c1ccc(CN3CCCC3)cc1)N(Cc1ccc([N+](=O)[O-])o1)CC2 (configuration not stated),-0.274,-0.547 (inactive),-0.727 (inactive),-0.412 (inactive),0.0898 (inactive),0.0464 (inactive),-0.79 (inactive),-0.259 (inactive),-0.437,0.0537,0.119 (inactive),-0.0067,-0.672,-7.64 (inactive),0.191 (inactive),0.134 (inactive)
COC(=O)[C@@]1(Cc2ccccc2CN=[N+]=[N-])COC(c2ccc(OCCCO)cc2)=N1,-0.639,-5.02 (inactive),-1.75 (inactive),0.37 (inactive),1.07 (inactive),0.593 (inactive),0.544 (inactive),-0.74 (inactive),-0.39,-0.0582,1.31 (inactive),0.871,-1.3,-4.77 (inactive),-0.184 (inactive),0.0494 (inactive)
COc1ccc([Si](C)(C)[C@@H]2[C@@H](CCO)O[C@]3(C(=O)N(Cc4ccccc4)c4ccc(N5C(=O)c6ccccc6Oc6ccccc65)cc43)[C@H]2C)cc1,1.09,1.84 (inactive),-1.3 (inactive),-0.641 (inactive),0.225 (inactive),3.88 (inactive),0.727 (inactive),0.435 (inactive),-1.81,-0.157,0.664 (inactive),0.299,-0.119,-1.08 (inactive),-0.83 (inactive),-0.253 (inactive)
NC(=O)NCC#Cc1ccc2c(c1)[C@]1(C(=O)N2)[C@H](C(=O)N2CCCCCCC2)[C@H]2C(=O)O[C@H](c3ccccc3)[C@H](c3ccccc3)N2[C@@H]1c1ccc(O)cc1,0.0542,0.319 (inactive),0.678 (inactive),0.246 (inactive),1.92 (inactive),0.0562 (inactive),0.271 (inactive),-0.194 (inactive),-0.018,0.751,0.123 (inactive),0.833,0.285,-0.376 (inactive),0.0378 (inactive),-0.144 (inactive)
CCCC[C@H]1OB(O)C[C@H]2C1=C(COC)C[C@H]1C(=O)C=CC(=O)[C@H]12,-0.796,-3.96 (inactive),-0.203 (inactive),-2.14 (inactive),1.52 (inactive),0.0887 (inactive),1.13 (inactive),0.756 (inactive),-0.0072,-0.0238,0.473 (inactive),0.407,-1.09,-6.74 (inactive),-0.591 (inactive),-0.434 (inactive)
O=C1O[C@H](c2ccccc2)[C@H](c2ccccc2)N2[C@H]1[C@@H](C(=O)N1CCN(c3ncccn3)CC1)[C@]1(C(=O)Nc3ccccc31)[C@H]2c1ccc(O)cc1,-0.291,0.688 (inactive),-0.73 (inactive),0.447 (inactive),0.641 (inactive),2.29 (inactive),0.179 (inactive),0.481 (inactive),-1.2,-0.13,0.0016 (inactive),0.458,-0.976,-1.2 (inactive),0.746 (inactive),1.46 (inactive)
O=C1NC(=O)C2C1C=CC(C(O)c1cccc(O)c1)N2Nc1ccc(Cl)cc1Cl (configuration not stated),-1.79,-13.3 (active),-1.31 (inactive),1.03 (inactive),0.695 (inactive),0.915 (inactive),-0.526 (inactive),-3.39 (inactive),-1.69,-0.039,-0.186 (inactive),0.199,-0.0722,-5.1 (inactive),0.684 (inactive),0.194 (inactive)
COCC(=C=CC[C@@H](O)c1cccc(OCCO)c1)C[C@@H](O)COCc1ccccc1,0.744,-0.353 (inactive),0.629 (inactive),-2.13 (inactive),0.13 (inactive),-2.24 (inactive),0.481 (inactive),0.392 (inactive),0.629,1.16,0.0062 (inactive),0.0674,-1.71,-3.67 (inactive),-0.789 (inactive),-0.407 (inactive)
CN1C=C(C(=O)OCCS(C)(=O)=O)C(C(=O)OCCS(C)(=O)=O)=CC(CCCO)=CC1c1ccc(CN2CCCC2)cc1 (configuration not stated),-0.533,-2.02 (inactive),0.0555 (inactive),-0.379 (inactive),0.719 (inactive),0.27 (inactive),0.364 (inactive),0.121 (inactive),0.274,-0.0525,0.629 (inactive),0.694,-2.24,-4.07 (inactive),0.266 (inactive),-0.0538 (inactive)
CN(C)CCCC[C@@H]1NC(=O)[C@H]2C[C@@H](C(=O)NCc3ccc(F)cc3)[C@@H](c3ccc(O)cc3)N2C1=O,0.222,-0.549 (inactive),0.766 (inactive),-1.54 (inactive),-0.832 (inactive),-0.649 (inactive),0.11 (inactive),0.182 (inactive),0.382,0.207,2.07 (inactive),0.934,-0.057,-1.36 (inactive),0.806 (inactive),1.32 (inactive)
[N-]=[N+]=NCc1ccccc1[C@@H]1OC(c2ccc(OCCCO)cc2)=N[C@]1(Cc1ccccc1)C(=O)NCc1ccccc1,0.771,0.467 (inactive),-0.0664 (inactive),0.101 (inactive),-0.223 (inactive),1.7 (inactive),-0.0548 (inactive),0.065 (inactive),-0.484,0.1,0.362 (inactive),0.573,-2.24,2.8 (inactive),-0.306 (inactive),-0.144 (inactive)
C=CCNC(=O)[C@@H]1[C@H]2C(=O)O[C@H](c3ccccc3)[C@H](c3ccccc3)N2[C@H](c2ccc(O)cc2)[C@@]12C(=O)Nc1ccc(C#CC3(O)CCCCCC3)cc12,-0.285,0.0504 (inactive),-0.205 (inactive),0.0708 (inactive),0.498 (inactive),0.117 (inactive),0.6 (inactive),0.0092 (inactive),-1.57,-0.154,0.237 (inactive),-0.251,0.516,-3.49 (inactive),-0.326 (inactive),-0.0283 (inactive)
COCCOC(=O)N1C(=O)[C@@]2(c3cc(C#CC4=CCCCC4)ccc31)[C@H](c1ccccc1OCCO)N1[C@H](c3ccccc3)[C@H](c3ccccc3)OC(=O)[C@H]1[C@@H]2C(N)=O,-0.625,-0.431 (inactive),-2.78 (inactive),-0.176 (inactive),1.06 (inactive),0.486 (inactive),0.484 (inactive),-0.955 (inactive),-5.01,0.126,-0.0632 (inactive),0.558,-2.27,-0.721 (inactive),-0.254 (inactive),-0.167 (inactive)
